Source: PubChem BioAssay AID624330 (Southern Research Specialized Biocontainment Screening …, 2012)
The campaign covered roughly 340,000 compounds. About 2,100 (0.62%) were called active.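 Rule for the calls: active = first-screen hits whose inhibition reached a set limit at any dose in the follow-up dose series; inconclusive = inhibition above the set first-screen limit but never retested; inactive = the rest.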 These entries were drawn from the full list. Entries with a potency or affinity are not part of this list.

These compounds were tested against Rac GTPase-activating protein 1 (Homo sapiens) (UniProt Q9H0H5) (assay: MgcRacGAP GTPase-activating activity inhibitors, confirmation, biochemical, ADP Hunter fluorescence, primary and confirmatory (AID 624330;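 note: fluorescence reports GDP produced by GAP-driven GTP hydrolysis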)). Conditions: MgcRacGAP-stimulated Rac1 GTP hydrolysis, at 30 µM, hits give high values, GST-tagged Rac1 F28L mutant substrate.
Rac GTPase-activating protein 1 (Homo sapiens), sequence (Q9H0H5 whole entry, looked up): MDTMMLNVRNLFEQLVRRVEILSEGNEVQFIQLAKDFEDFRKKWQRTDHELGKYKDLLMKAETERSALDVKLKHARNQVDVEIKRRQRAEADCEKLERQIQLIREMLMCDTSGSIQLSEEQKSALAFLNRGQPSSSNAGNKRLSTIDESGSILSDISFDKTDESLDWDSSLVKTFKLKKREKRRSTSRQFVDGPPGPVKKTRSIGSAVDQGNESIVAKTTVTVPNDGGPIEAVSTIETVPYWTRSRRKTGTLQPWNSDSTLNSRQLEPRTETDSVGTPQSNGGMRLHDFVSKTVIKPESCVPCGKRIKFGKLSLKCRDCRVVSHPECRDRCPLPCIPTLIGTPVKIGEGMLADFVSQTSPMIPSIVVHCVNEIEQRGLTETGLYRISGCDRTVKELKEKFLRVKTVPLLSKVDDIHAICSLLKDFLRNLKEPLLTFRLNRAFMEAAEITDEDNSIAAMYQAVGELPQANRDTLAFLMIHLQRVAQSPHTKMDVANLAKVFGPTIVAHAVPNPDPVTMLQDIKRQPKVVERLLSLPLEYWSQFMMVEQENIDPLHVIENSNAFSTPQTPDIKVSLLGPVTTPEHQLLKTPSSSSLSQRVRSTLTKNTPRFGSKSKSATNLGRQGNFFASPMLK

inhibition, inactive:
NC(=O)C1CCCN(S(=O)(=O)c2ccc3ccccc3c2)C1 (stereo unspecified) 2.91%, Cc1onc(-c2ccccc2)c1-c1n[nH]c(=S)n1-c1ccc(C(=O)O)cc1 5.16%, CC(=O)Nc1ccc(S(=O)(=O)N(C)S(=O)(=O)c2ccc(F)cc2)cc1 10.5%, CC(=O)c1cc(CN2CCN(Cc3ccc(C)cc3)C(CCO)C2)cs1 (stereo unspecified) 11.3%, CCOC(=O)N1CCN(Cc2ccc3ccccc3c2)CC1 28.6%, O=S(=O)(c1ccc2ccccc2c1)N1CCN(CCO)CC1 1.28%, CC(CCN1CCOCC1)c1ccccc1 (stereo unspecified) 22.5%, CC(CCN1CCN(c2ccccc2)CC1)c1ccccc1 (stereo unspecified) 0.31%, c1ccc2cc(CN3CCOCC3)ccc2c1 1.35%, O=[N+]([O-])c1ccccc1CN1CCN(Cc2ccc3ccccc3c2)CC1 28.3%, CC1c2[nH]c3ccccc3c2CCN1S(C)(=O)=O (stereo unspecified) 1.37%, Cc1ccc2cc(/C=N/NC(=O)c3ccc(F)cc3)c(Cl)nc2c1 5.25%, Cc1ccccc1NS(=O)(=O)c1cc(C(=O)Nc2cccc([N+](=O)[O-])c2)ccc1C 8.26%, O=C(Nc1cccc(-c2cccc(Cl)c2)c1)C1CCN(Cc2ccccn2)CC1 2.6%, CC(NS(=O)(=O)CCNC(=O)c1ccccc1)c1ccccc1 (stereo unspecified) 4.33%, CC(=O)Nc1ccc(S(=O)(=O)N[C@@H](C)C(=O)OCC(=O)c2ccc(Br)s2)cc1 16.7%, CCn1nnnc1Oc1ccc(Cl)cc1 1.61%, Oc1ccccc1/C=N/n1c2ccccc2c2ccccc21 8.39%, Cc1nnc(C)n1/N=C/c1ccc(C(=O)O)cc1 7.46%, S=c1[nH]nc(-c2cccnc2)n1/N=C/C=C/c1ccco1 21.5%, Cc1ccc(CN2CCN(/N=C/c3ccc(C(=O)O)cc3)CC2)cc1 8.13%, C(=N/n1c2ccccc2c2ccccc21)/c1ccco1 14.3%, Cc1cc(C)n(-c2nnc(C)n2/N=C/c2ccco2)n1 2.53%, S=c1[nH]nc(-c2ccccc2)n1/N=C/C=C/c1ccco1 30.9%, COc1cccc(/C=N/n2c(SC)nnc2-c2ccccc2)c1O 22.8%, NC(=O)COC(=O)c1cccc(S(=O)(=O)N2CCN(c3ccccc3)CC2)c1 7.91%, Cc1ccc(OCC(=O)NNC(=O)c2ccc(NC(=O)C3CC3)cc2)c(C)c1 7.97%, CC(=O)c1cccc(NS(=O)(=O)c2c(C)n[nH]c2C)c1 7.62%, CC(=O)Nc1ccc2c(c1)N(S(=O)(=O)c1cccs1)CCC2 4.49%, CC(C)OCCCNC(=O)c1ccc(CS(=O)(=O)Cc2ccccc2F)o1 3.97%, Cc1nc(N2CCN(c3ccccc3)CC2)nc2c1C(=O)CCC2 5.63%, CCN1C(=O)/C(=C/c2c(C)nn(C)c2C)SC1=S 0.43%, O=C(O)c1ccc(Nc2ncnc3ccccc23)cc1 7.58%, Cc1cccc(NC(=O)CNC(=O)COC(=O)c2ccco2)c1C -0.7%, c1ccc(C[C@H]2CN=C(Nc3ccccc3)N2CC2CCCCC2)cc1 3.05%, Cc1ccccc1-n1nc(C(=O)O)cc1-c1ccccc1 3.4%, O=C(NCCc1ccccc1)c1ccc(-c2ccccc2Cl)o1 5.22%, Cc1nnc(C)n1/N=C/C=C/c1ccccc1 1.05%, S=c1[nH]nc(-c2cccnc2)n1/N=C/C=C/c1ccccc1 5.39%, Cc1nnc(C)n1/N=C/c1ccccc1 6.18%, Cc1ccc(/C=N/n2c(-c3ccncc3)n[nH]c2=S)cc1 5.7%, CC1CCN(C(=O)C2CCN(S(=O)(=O)c3cccs3)CC2)CC1 6.45%, CCc1cc(C(=O)N2CCCC(C(=O)c3cccc(OC(C)C)c3)C2)n(C)n1 (stereo unspecified) 9.3%, COc1ccc2c(CC(=O)N3CCN(S(=O)(=O)c4ccc(F)cc4)CC3)coc2c1 1.15%, Cc1ccc2c(CC(=O)N3CCN(S(=O)(=O)c4ccccc4)CC3)coc2c1 5.1%, N#Cc1ccccc1S(=O)(=O)N1CCN(C(=O)CCc2ccccc2)CC1 6.33%, N#Cc1ccccc1S(=O)(=O)N1CCN(C(=O)Cc2n[nH]c(=O)c3ccccc23)CC1 1.94%, CCCn1c(N2CCN(C(=O)/C=C/C(=O)O)CC2)nc2ccccc21 10.8%, NC(=O)COC(=O)CCSc1ccc(Cl)cc1 5.12%, COC/C=C/C1=CC2=CC(=O)C(C)(OC(=O)c3cnc4ccccc4n3)C(=O)C2=CN1Cc1ccco1 (stereo unspecified) 11%, COc1nonc1NC(=O)CSc1nc2ccccc2[nH]1 9.74%, Oc1cccc(Nc2c3ccccc3nc3ccccc23)c1 16.7%, c1ccc(Nc2cccc(Nc3ccccc3)c2)cc1 19.8%, OC1(CC#CCN2CCCCC2)c2ccccc2-c2ccccc21 11.1%, O=C(c1ccco1)N1N=C2CCCCCC2C1(O)C(F)(F)F (stereo unspecified) 1.94%, Cc1ccc(OCCOCCN2CCN(C)CC2)c([N+](=O)[O-])c1 31.9%, C=CCNCCCCOc1ccc(C)cc1[N+](=O)[O-] 14%, Cc1ccc(OCCOCCNC(C)(C)C)c([N+](=O)[O-])c1 29.6%, Cc1ccc(OCCN2CCNCC2)c([N+](=O)[O-])c1 21.6%, Cc1cc(C)n(CCCN2CCC(C(=O)Nc3cccc(-c4cccc(F)c4)c3)CC2)n1 11.5%, Cc1ccccc1C(=O)NC1CC2CCCC(C1)N2Cc1ccccc1Cl (stereo unspecified) 11.5%, Cc1c(C(=O)NCC(c2ccco2)N(C)C)oc2c(Cl)cccc12 (stereo unspecified) 5.84%, COc1cc2c(cc1OC)C1=C(C#N)CC/C(=N\S(=O)(=O)c3cccc(Cl)c3)N1CC2 4.99%, CC(C)CNC(=O)CN1C(=O)NC2(CCc3ccccc32)C1=O (stereo unspecified) 10.8%, CN1C(=O)/C(=C/C=C2\SCCN2C)OC1=S 8.62%, CN1C(=O)/C(=C\C=C2/CCCN2C)N(C)C1=S 28.8%, CN1CCS/C1=C\C=C1/SC(=S)N(CC(=O)O)C1=O 16.9%, CCN1C(=O)/C(=C/C=C2/CCCN2C)OC1=S 5.72%, Cc1ccc(S(=O)(=O)N2CCN(CN3C(=O)CC4(CCCC4)C3=O)CC2)cc1 1.32%, C=CCOc1ccc(/C=N/n2nnnc2N)cc1OC 12.5%, COc1cc(/C=N/n2nnnc2N)ccc1OC(C)=O 23.6%, COc1cc(/C=N/n2c(C3CCCCC3)n[nH]c2=S)cc(OC)c1O 15.8%, COc1ccc(/C=N/n2nnnc2N)cc1OC 8.91%, COc1cc(/C=N/n2c(C3CCCCC3)n[nH]c2=S)cc(Br)c1O 12.6%, CCOc1ccc(/C=N/n2nnnc2N)cc1OCC 9.77%, O=C(/C=C\c1ccco1)NC(=S)Nc1ccccc1O 15.2%, COc1cccc(NC(=S)NC(=O)c2cccnc2)c1 13.8%, CN(C)C1=NCCN1CCCC1CCCC1 4.05%, CC(C)N(Cc1nccn1C)C(=O)C1CCC(=O)N(CCc2ccccc2)C1 (stereo unspecified) 12.2%, Cc1ccc(/C(N)=N/OC(=O)CCCc2ccccc2)cc1 7.16%, CCOC(=O)Nc1c(C(=O)OC)[nH]c2cccc(OC)c12 9.48%, COc1ccc2c(N)c(C(=O)NN)[nH]c2c1 27.6%, COC(=O)c1cc(S(=O)(=O)NC2CCC(C)CC2)cn1C (stereo unspecified) 0.48%, Cc1ccc(OCCC(=O)OCC(=O)NC(=O)NCc2ccccc2)cc1 3.66%, CN=c1scc(-c2cccs2)n1/N=C/c1ccccc1O 23.1%, Cc1nnc(C)n1/N=C/c1ccc(O)cc1 13%, CN=c1scc(C)n1/N=C/c1ccc2c(c1)OCO2 18.6%, CCN=c1scc(C)n1/N=C/c1ccsc1 25.8%, Cc1ccc(CN2CCN(/N=C/c3ccc(O)c(O)c3)CC2)cc1 31.8%, CN=c1scc(C)n1/N=C/c1ccc(O)c(O)c1O -36.1%, Cn1nnnc1SCCNCc1cccnc1 -1.39%, COC(=O)c1ccc(NC(=O)C(=O)N2CCN(C(=S)Nc3cccc(OC)c3)CC2)cc1 7.83%, Cc1ccc(C)c(C(=O)C(C)Sc2nc3nn(-c4ccccc4)c(=O)c-3c3n2CCCCC3)c1 (stereo unspecified) -2.59%, Cc1ccc2nsnc2c1NC(=O)COc1ccccc1F 11.1%, O=C(/C=C/c1ccco1)NCCc1ccccc1 6.75%, CC(=O)c1ccc(NC(=S)NC(=O)/C=C/c2ccco2)cc1 21.8%, O=C(O)CCCCCNC(=O)/C=C/c1ccco1 5.1%, O=C(/C=C/c1ccco1)NC(=S)Nc1ccccc1 10.7%, COc1ccccc1OCC(=O)Nc1cc(C(F)(F)F)ccc1-n1cncn1 0.07%, COc1cccc(C#Cc2c(C=O)n(C)c3ccccc23)c1 8.82%, Cc1cn(CC(=O)NCc2ccc(N(C)C)cc2)c(=O)[nH]c1=O 11.4%
